Records with an inconclusive call do not appear. Activity calls are given as the source filed them. Unless noted, the call rests on the fitted dose curve; in most records, active means well fitted curve in the direction sought with a large enough effect in the repeat runs; inconclusive means weak or mixed curves; inactive means no such curve, though single readings can be large; an effect the other way counts as inactive or inconclusive.

Assay [1] can be described thus: qHTS assay to identify small molecule agonists of the androgen receptor (AR) signaling pathway in the presence of an antagonist - cell viability counter screen (AID 1259379).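 Further: MDA-kb2 human breast cancer cells carrying an MMTV luciferase reporter; series mostly up to about 92 µM; nearly all actives have a fitted effect of over 25% in size.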 In outline:
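A CellTiter-Fluor read-out measured viability of MDA-kb2 reporter cells (MMTV promoter with AR and GR response elements). Treatment: nilutamide 3.0uM final with compounds at 15 concentrations, 16 hr, 37C, 0% CO2.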

Assay [2] can be described thus: qHTS assay to identify small molecule agonists of the estrogen receptor beta (ER-beta) signaling pathway - cell viability counter screen (AID 1259380). Further: nearly all actives have a fitted effect of over 30% in size. Further: potency means the concentration at half of the fitted maximal effect. In short, it runs like this: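 Cells used were ER-beta-UAS-bla HEK293T in medium with 2% charcoal-stripped FBS. They were treated for 16 hr at 37C. Viability came from CellTiter-Glo luminescence.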
Assay [3] can be described thus: qHTS assay to identify small molecule antagonists of the estrogen receptor beta (ER-beta) signaling pathway - cell viability counter screen (AID 1259382). Further: series mostly up to about 92 µM; nearly all actives have a fitted effect of over 55% in size. In short, it runs like this: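 Agonist-stimulated (1nM E2) ER-beta-UAS-bla HEK293T cells are incubated with library compounds for 16 hr at 37C. Cell viability is then assessed in the reporter-assay wells by adding CellTiter-Glo and reading luminescence after 30 min.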

For assay [4], the target named is Estrogen receptor (Homo sapiens) (UniProt P03372). Put plainly: qHTS assay to identify small molecule agonists of the estrogen receptor alpha (ER-alpha) signaling pathway in the presence of an antagonist (AID 1259383; calls by dose curve; further: top concentration of the series differs between compounds; nearly all actives have a fitted effect of over 15% in size). In outline:
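Using VM7Luc4E2 cells seeded 24hr before treatment, antagonist ICI-182,780 (10.0nM final) was added, followed by compounds at 15 concentrations. Plates incubated 22hr; ONE-Glo luminescence quantified reporter activity.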

A short description of assay [5]: qHTS assay to identify small molecule agonists or antagonists of the thyroid stimulating hormone receptor (TSHR) signaling pathway - wild type cell line counter screen (AID 1259384; calls by dose curve). In outline: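 Counter screen in untransfected Hek293: compounds (15-point titration, triplicate) plus phosphodiesterase inhibitor Ro20-1724 added after 18 h plating; 30 min RT. Intracellular cAMP via competitive d2/cryptate immunoassay, 1 h incubation.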

Assay [6] deals with Thyrotropin receptor (Homo sapiens) (UniProt P16473). Briefly: qHTS assay to identify small molecule antagonists of the thyroid stimulating hormone receptor (TSHR) signaling pathway (AID 1259385; calls by dose curve; further: nearly all actives have a fitted effect of over 20% in size; further: potency means the concentration at half of the fitted maximal effect). In outline:
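Antagonist mode: compound-treated TSHR-expressing HEK293 cells were stimulated with 1.5 ng/mL TSH (final) in presence of Ro20-1724 for 30 min at RT. HTRF cAMP detection after 1 h; each compound tested at 15 concentrations, triplicate.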

Assay [7] can be described thus: qHTS assay to identify small molecule agonists of the estrogen receptor alpha (ER-alpha) signaling pathway in the presence of an antagonist - cell viability counter screen (AID 1259386).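 Further: series mostly up to about 92 µM; cells exposed to compounds for 22 h at 37 °C before the viability read; nearly all actives have a fitted effect of over 30% in size.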 In short, it runs like this: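 ICI-182,780 at 10.0nM final accompanies the compound titration (15 concentrations, 22hr, 37C) on VM7Luc4E2 cells. The CellTiter-Fluor fluorescence readout runs in the same wells as the luciferase assay.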

For assay [8], the target named is Progesterone receptor (Homo sapiens) (UniProt P06401). Put plainly: qHTS assay to identify small molecule agonists of the progesterone receptor (PR) signaling pathway (AID 1346784; calls by dose curve; further: nearly all actives have a fitted effect of over 30% in size). In short, it runs like this:
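Cells (PR-UAS-bla HEK 293T, GripTite) were plated in assay medium containing 2% charcoal-stripped FBS and incubated 6 hr. Test compounds in DMSO were added for 16 hr at 37C. FRET substrate was then loaded for 2 hr at room temperature before fluorescence reading.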

Assay [9] shares this target. Briefly: qHTS assay to identify small molecule antagonists of the progesterone receptor (PR) signaling pathway (AID 1346795; active means well fitted inhibition curve with a large enough effect in the signal ratio in the repeat runs, not every such curve was filed as active; the % refers to the signal ratio). In outline: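 Antagonist mode: compounds tested against 1 nM (final) promegestone stimulation in HEK293T cells expressing PR-UAS-bla reporter, 16 hr at 37C, 5% CO2; beta-lactamase activity detected via B/G FRET substrate after 2 hr at room temperature.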

A short description of assay [10]: qHTS assay to identify small molecule antagonists of the progesterone receptor (PR) signaling pathway - cell viability counter screen (AID 1346798). Further: series mostly up to about 92 µM; nearly all actives have a fitted effect of over 50% in size. In outline:
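Counter screen for cytotoxicity: viability of PR-UAS-bla HEK293T cells was measured with CellTiter-Glo luminescence following 16 hr compound exposure in the presence of R5020.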

A short description of assay [11]: qHTS assay to identify small molecule agonists of the progesterone receptor (PR) signaling pathway - cell viability counter screen (AID 1346799; calls by dose curve; further: nearly all actives have a fitted effect of over 45% in size). In outline: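 Cells (PR-UAS-bla HEK293T) are plated at 3,000/well in 2% charcoal-stripped FBS medium, rested 6 hr, dosed and incubated 16 hr at 37C. CellTiter-Glo is then added and luminescence measured after 30 min at room temperature.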

A short description of assay [12]: qHTS assay to identify small molecule antagonists of the TGF-beta/Smad signaling pathway - cell viability counter screen (AID 1346824). Further: nearly all actives have a fitted effect of over 50% in size. In outline:
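Cytotoxicity counter-screen run in the same wells as the beta-lactamase Smad reporter read: CellTiter-Glo luminescence after 30 min at room temperature. HEK 293T SBE-bla cells had 5 hr compound exposure at 37 C with TGF-beta1 (0.25 ng/mL stock).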

The nature of assay [13]: qHTS assay to identify small molecule agonists of the TGF-beta/Smad signaling pathway - cell viability counter screen (AID 1346829). Further: top concentration of the series differs between compounds; nearly all actives have a fitted effect of over 45% in size. In short, it runs like this: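 CellTiter-Glo luminescence readout; SBE-bla HEK 293T cells, overnight plating, compound 5 hr at 37 C/5% CO2, then bla substrate 2 hr RT, then CellTiter-Glo 30 min RT.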
Assay [14] is described as follows: qHTS assay to identify small molecule agonists of the TGF-beta/Smad signaling pathway (AID 1346859; active means well fitted activation curve with a large enough effect in the signal ratio in the repeat runs, not every such curve was filed as active; the % refers to the signal ratio; further: series mostly up to about 77 µM). In short, it runs like this: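 Reporter line: HEK 293T with stably integrated SBE-controlled beta-lactamase. Compound exposure lasts 5 hr at 37 C and 5% CO2; substrate loading follows for 2 hr at room temperature, with emission read at 460 and 530 nm.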
A short description of assay [15]: qHTS assay to identify small molecule antagonists of the sonic hedgehog signaling (Shh) pathway (AID 1259369; calls by dose curve; further: nearly all actives have a fitted effect of over 45% in size). In outline:
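Conditioned medium drives Shh signalling in 3T3Gli1-Luc cells; compounds in DMSO co-applied, 24hr at 37 C, then luciferase luminescence.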

Assay [16] deals with Androgen receptor (Homo sapiens) (UniProt P10275). Briefly: qHTS assay to identify small molecule agonists of the androgen receptor (AR) signaling pathway in the presence of an antagonist (AID 1259381; calls by dose curve; further: nearly all actives have a fitted effect of over 15% in size). In outline:
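Using human MDA-kb2 cells with an MMTV promoter–luciferase construct (AR and GR response elements), agonist activity is scored under 3.0uM nilutamide (final) co-treatment; 16hr incubation, 37C, luminescence readout via ONE-Glo.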

The target in assay [17] is Thyrotropin-releasing hormone receptor (Homo sapiens) (UniProt P34981). Briefly: qHTS assay to identify small molecule antagonists of the thyrotropin-releasing hormone receptor (TRHR) signaling pathway (AID 1346877; active means well fitted inhibition curve with a large enough effect in the repeat runs, not every such curve was filed as active; further: series mostly up to about 51 µM). In outline:
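Screening used HEK293 cells engineered with TRHR, with a brief 5 min room-temperature compound exposure preceding addition of TRH to 1 nM. The read-out was kinetic calcium-dye fluorescence, concentration-response from 15 doses in triplicate.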

Assay [18] addresses Estrogen receptor beta (Homo sapiens) (UniProt Q92731). Briefly: qHTS assay to identify small molecule agonists of the estrogen receptor beta (ER-beta) signaling pathway (AID 1259377; active means well fitted activation curve with a large enough effect in the signal ratio in the repeat runs, not every such curve was filed as active; the % refers to the signal ratio). In outline:
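Agonist mode cell assay in GripTite HEK293T cells expressing an ER-beta fusion that drives beta-lactamase from an Upstream Activator Sequence; 16 hr compound exposure at 37C, then 2 h LiveBLAzer B/G FRET substrate at room temperature, fluorescence read-out.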

For assay [19] the target is unchanged. Put plainly: qHTS assay to identify small molecule antagonists of the estrogen receptor beta (ER-beta) signaling pathway (AID 1259378; active means well fitted inhibition curve with a large enough effect in the signal ratio in the repeat runs, not every such curve was filed as active; the % refers to the signal ratio). In short, it runs like this: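 Antagonist mode: compounds added to beta-lactamase reporter HEK293T ER-beta-UAS cells stimulated with E2 (1nM final), 16 hr at 37C. LiveBLAzer B/G FRET substrate, 2 hours room temperature, fluorescence read-out.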

Estrogen receptor (Homo sapiens), sequence (P03372 whole entry, looked up): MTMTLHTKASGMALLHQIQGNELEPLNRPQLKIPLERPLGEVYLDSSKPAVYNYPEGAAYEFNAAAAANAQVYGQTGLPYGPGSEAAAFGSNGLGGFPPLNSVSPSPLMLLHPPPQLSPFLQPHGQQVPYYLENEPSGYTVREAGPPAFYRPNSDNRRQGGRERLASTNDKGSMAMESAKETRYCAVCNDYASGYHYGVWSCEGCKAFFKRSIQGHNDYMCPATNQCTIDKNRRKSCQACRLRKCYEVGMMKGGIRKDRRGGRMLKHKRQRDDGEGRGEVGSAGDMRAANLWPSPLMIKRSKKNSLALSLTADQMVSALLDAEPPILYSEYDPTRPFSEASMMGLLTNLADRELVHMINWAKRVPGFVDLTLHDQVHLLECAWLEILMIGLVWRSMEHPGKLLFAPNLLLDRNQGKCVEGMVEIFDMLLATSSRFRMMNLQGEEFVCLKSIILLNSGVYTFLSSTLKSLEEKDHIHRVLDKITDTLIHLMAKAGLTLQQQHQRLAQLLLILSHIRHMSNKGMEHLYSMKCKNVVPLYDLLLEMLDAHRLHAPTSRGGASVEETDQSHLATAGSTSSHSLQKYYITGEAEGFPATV
Progesterone receptor (Homo sapiens), sequence (P06401 whole entry, looked up): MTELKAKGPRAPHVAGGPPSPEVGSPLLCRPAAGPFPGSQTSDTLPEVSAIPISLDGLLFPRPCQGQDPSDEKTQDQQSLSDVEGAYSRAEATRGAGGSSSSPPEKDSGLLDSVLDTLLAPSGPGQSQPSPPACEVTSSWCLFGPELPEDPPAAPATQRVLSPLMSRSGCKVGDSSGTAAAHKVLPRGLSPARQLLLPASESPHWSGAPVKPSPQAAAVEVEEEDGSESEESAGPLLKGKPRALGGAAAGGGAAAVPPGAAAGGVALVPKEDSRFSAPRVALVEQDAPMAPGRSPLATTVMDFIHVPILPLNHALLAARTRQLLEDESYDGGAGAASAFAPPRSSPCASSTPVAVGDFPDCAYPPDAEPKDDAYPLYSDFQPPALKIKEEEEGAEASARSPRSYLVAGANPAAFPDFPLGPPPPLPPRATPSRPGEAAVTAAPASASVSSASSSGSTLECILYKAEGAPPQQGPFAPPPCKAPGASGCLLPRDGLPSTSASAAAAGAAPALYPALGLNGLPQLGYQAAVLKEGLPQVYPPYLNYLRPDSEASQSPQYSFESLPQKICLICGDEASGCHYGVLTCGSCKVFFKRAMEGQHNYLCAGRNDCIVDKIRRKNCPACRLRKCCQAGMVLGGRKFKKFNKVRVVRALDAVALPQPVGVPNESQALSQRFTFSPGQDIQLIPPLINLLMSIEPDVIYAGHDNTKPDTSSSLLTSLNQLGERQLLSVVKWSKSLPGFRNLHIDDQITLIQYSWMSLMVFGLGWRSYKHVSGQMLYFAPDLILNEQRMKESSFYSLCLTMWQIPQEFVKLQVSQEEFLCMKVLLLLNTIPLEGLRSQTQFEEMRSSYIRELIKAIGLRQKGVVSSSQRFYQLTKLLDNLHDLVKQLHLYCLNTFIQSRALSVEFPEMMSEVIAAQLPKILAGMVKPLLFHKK
Estrogen receptor beta (Homo sapiens), sequence (Q92731 whole entry, looked up, the tested form may be a part): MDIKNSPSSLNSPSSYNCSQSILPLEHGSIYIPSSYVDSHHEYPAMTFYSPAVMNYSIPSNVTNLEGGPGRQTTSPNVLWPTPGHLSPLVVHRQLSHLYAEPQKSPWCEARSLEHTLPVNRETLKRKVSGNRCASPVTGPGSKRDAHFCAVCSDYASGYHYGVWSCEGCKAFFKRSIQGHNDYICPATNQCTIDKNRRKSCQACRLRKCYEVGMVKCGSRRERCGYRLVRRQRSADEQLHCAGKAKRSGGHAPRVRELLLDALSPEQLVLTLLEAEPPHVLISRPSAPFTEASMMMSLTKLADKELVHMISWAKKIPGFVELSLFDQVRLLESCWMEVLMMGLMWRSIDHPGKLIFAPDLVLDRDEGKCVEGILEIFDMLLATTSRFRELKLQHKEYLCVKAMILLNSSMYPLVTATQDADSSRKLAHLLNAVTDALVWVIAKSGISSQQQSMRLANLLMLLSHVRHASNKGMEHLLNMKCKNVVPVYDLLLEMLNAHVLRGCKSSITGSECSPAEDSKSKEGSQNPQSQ
Thyrotropin receptor (Homo sapiens), sequence (P16473 whole entry, looked up): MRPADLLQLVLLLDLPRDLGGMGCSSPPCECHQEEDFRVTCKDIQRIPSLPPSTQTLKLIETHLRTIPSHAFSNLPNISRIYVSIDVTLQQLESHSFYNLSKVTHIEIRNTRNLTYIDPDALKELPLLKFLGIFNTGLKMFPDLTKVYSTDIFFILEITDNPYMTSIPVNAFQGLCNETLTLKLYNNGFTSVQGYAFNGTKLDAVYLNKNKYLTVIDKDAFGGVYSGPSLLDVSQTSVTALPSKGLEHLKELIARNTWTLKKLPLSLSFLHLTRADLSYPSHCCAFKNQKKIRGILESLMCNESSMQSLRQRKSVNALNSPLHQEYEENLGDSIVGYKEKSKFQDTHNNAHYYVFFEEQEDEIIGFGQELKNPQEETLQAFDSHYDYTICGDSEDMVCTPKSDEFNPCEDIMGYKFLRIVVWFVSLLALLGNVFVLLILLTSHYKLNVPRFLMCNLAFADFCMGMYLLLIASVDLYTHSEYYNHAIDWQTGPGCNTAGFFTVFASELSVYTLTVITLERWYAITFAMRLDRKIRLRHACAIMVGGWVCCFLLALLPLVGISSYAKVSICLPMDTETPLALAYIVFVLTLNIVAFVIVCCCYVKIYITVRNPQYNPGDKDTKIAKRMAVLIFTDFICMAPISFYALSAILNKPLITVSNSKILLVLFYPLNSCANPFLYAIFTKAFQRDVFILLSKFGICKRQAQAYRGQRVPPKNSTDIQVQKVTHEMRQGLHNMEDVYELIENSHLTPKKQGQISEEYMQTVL
Thyrotropin-releasing hormone receptor (Homo sapiens), sequence (P34981 whole entry, looked up): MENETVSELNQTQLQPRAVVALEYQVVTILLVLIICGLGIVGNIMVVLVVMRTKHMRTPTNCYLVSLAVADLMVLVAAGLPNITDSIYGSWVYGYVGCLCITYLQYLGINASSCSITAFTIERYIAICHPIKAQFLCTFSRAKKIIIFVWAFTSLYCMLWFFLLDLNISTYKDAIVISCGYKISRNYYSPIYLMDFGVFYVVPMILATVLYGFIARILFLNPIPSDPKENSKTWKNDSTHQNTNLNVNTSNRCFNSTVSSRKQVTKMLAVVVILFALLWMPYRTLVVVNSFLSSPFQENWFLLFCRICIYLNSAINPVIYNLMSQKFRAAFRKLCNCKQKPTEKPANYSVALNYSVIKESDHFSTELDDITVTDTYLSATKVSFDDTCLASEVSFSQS
Androgen receptor (Homo sapiens), sequence (P10275 whole entry, looked up): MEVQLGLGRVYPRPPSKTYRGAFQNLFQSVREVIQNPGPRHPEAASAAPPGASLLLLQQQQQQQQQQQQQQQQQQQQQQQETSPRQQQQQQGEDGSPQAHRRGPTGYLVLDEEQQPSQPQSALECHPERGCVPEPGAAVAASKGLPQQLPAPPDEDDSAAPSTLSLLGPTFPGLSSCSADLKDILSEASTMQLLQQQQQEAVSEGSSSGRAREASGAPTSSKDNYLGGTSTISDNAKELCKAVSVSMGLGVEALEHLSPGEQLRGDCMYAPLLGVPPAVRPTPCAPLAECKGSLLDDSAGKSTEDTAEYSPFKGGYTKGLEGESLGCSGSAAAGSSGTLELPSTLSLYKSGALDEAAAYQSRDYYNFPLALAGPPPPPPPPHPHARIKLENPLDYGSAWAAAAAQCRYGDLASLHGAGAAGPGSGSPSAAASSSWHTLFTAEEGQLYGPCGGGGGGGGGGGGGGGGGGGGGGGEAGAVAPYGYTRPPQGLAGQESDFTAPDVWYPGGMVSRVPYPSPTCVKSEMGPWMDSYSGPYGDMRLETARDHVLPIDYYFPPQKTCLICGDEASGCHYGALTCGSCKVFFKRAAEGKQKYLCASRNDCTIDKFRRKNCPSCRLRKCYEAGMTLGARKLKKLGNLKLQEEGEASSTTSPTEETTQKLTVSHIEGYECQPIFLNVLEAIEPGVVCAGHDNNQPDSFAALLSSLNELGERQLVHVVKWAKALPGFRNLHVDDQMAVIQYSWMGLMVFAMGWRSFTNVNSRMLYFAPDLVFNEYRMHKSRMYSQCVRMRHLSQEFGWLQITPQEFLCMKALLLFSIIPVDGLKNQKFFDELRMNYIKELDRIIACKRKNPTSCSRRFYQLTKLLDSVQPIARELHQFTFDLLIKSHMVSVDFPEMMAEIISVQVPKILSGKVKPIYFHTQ

Turning to `O=C(O)C(F)(F)C(F)(F)C(F)(F)C(F)(F)C(F)(F)C(F)(F)C(F)(F)C(F)(F)C(F)(F)F`, the Potency result in assay [1], in [3], in assay [4], in [6], in assay [7] and in assay [8] was “inactive” throughout. For the same compound, the Potency result in [9], in [10], in assay [11], in assay [12] and in assay [13] was “inactive” throughout. Also, the Potency in assay [2] is 10.9 µM (active). In addition, the result in assay [5] and in assay [14] was inactive.

Turning to `CC(=O)NC1CCSC1=O` (configuration not stated), the Potency entry in assay [15], in assay [2], in assay [16], in [3], in assay [4] and in assay [6] was “inactive” in each case. For the same compound, the Potency entry in [7], in [8], in [9], in assay [10], in assay [11] and in assay [12] was “inactive” in each case. For the same compound, the Potency entry in assay [13] and in assay [17] was “inactive” each time. Further, the call in assay [5] and in [14] was inactive.

For `CCOP(O)OCC`, the Potency entry in assay [15], in assay [18], in [19], in [2], in [3] and in assay [6] was “inactive” in each case. In addition, the Potency result in assay [7], in [8], in [9], in assay [10], in [11] and in assay [12] was “inactive” throughout. The Potency result in assay [13] and in assay [17] was “inactive” in each case. Besides, the result in assay [5] and in assay [14] was inactive.

Turning to `CN1[C@@H]2CC[C@H]1CC(OC(=O)c1cc(Cl)cc(Cl)c1)C2` (some centres not stated), the Potency entry in assay [18], in assay [19], in assay [1], in [3], in [4] and in assay [7] was “inactive” throughout. The Potency result in assay [8], in [9], in [12], in [13] and in [17] was “inactive” each time. Moreover, the Potency in assay [2] and in assay [6] was 26.6 µM (active) each time. For the same compound, the call in [5] and in assay [14] was inactive.

Consider `CNC(C)Cc1ccccc1OC` (configuration not stated), for which the Potency entry in assay [15], in assay [1], in [2], in [3], in assay [6] and in assay [7] was “inactive” throughout. Further, the Potency result in [8], in assay [9], in assay [10], in assay [11], in assay [12] and in assay [13] was “inactive” throughout. In assay [17], the Potency entry is “inactive”. In addition, the compound was classed as inactive in [5] and in [14].

Regarding `CC(C)(Cl)[N+](=O)[O-]`, the Potency entry in assay [15], in assay [18], in [2], in assay [3], in assay [6] and in assay [7] was “inactive” in each case. Also, the Potency result in [8], in assay [10], in assay [12], in assay [13] and in assay [17] was “inactive” in each case. The compound was classed as inactive in [5].

In the case of `Nc1nc(N)nc(N)n1`, the Potency result in [15], in assay [18], in assay [19], in [1], in assay [2] and in assay [3] was “inactive” throughout. The Potency entry in assay [6], in assay [7], in assay [8], in assay [9], in assay [10] and in assay [11] was “inactive” each time. Further, the Potency entry in assay [12], in [13] and in assay [17] was “inactive” in each case. Also, the result in assay [5] and in assay [14] was inactive.

For the compound `BrCC(Br)C1CCC(Br)C(Br)C1` (configuration not stated), the Potency entry in assay [15], in assay [1], in assay [2], in assay [3], in assay [7] and in assay [8] was “inactive” in each case. The Potency result in assay [10], in assay [11], in assay [13] and in assay [17] was “inactive” throughout. For the same compound, the outcome in [5] and in [14] was inactive.

For the origin of these results see PubChem BioAssay (Tox21).
